Measured values reported in PubChem BioAssay (Tox21).
Inconclusive results are not listed. Activity calls are given as the source filed them. Unless noted, calls come from the whole dose curve; as a rule, active = well fitted curve in the direction sought with a large enough effect in the repeat runs; inconclusive = weak or mixed curves; inactive = no such curve, though single readings can be large; an effect the other way counts as inactive or inconclusive.

Experiments:
[1] = qHTS assay to identify small molecule antagonists of the estrogen related receptor (ERR) signaling pathway from Tox21 library - cell viability counter screen (AID 1224834); note: nearly all actives have a fitted effect of over 30% in size
How it was run: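 ERR reporter cells were plated 6 h before compound addition, then exposed to test compounds in DMSO for 17.5 h at 37 C. Viability was read as CellTiter-Fluor fluorescence after a 30-minute incubation at 37 C.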

[2] = target: Luciferin 4-monooxygenase (Photinus pyralis) (UniProt P08659); experiment: qHTS assay to identify small molecule inhibitors of firefly luciferase (AID 1224835); note: series mostly up to about 120 µM; nearly all actives have a fitted effect of over 25% in size
Luciferin 4-monooxygenase (Photinus pyralis), sequence (P08659 whole entry, looked up): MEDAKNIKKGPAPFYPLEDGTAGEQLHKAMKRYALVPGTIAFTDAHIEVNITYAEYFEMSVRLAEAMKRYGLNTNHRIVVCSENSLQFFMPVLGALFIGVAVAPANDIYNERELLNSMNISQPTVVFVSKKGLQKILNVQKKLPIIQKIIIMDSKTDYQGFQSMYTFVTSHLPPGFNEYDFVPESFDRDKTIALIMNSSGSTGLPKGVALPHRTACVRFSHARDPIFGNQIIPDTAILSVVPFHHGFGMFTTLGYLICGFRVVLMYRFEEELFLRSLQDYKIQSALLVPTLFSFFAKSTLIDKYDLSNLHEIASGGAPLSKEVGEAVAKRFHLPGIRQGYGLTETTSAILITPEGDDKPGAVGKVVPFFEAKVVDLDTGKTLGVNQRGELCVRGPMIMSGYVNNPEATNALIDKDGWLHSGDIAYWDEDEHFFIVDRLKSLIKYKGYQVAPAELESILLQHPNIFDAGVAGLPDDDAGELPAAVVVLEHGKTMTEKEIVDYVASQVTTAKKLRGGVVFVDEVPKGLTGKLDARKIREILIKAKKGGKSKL
How it was run: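 Biochemical qHTS: compounds run as interplate titrations against purified firefly enzyme, with D-luciferin and ATP each at its KM concentration. Light output recorded by CCD imaging.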

[3] = qHTS assay to identify small molecule agonists of the constitutive androstane receptor (CAR) signaling pathway - cell viability counter screen (AID 1224836); note: series mostly up to about 92 µM; nearly all actives have a fitted effect of over 45% in size
How it was run: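 Counter screen multiplexed with the CAR reporter readout: HepG2 cells co-transfected with hCAR and the CYP2B6-2.2kb construct receive a 15-concentration compound series and 0.75 uM PK11195 (final), then CellTiter-Fluor fluorescence is read after 23 h.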

[4] = qHTS assay to identify small molecule antagonists of the constitutive androstane receptor (CAR) signaling pathway - cell viability counter screen (AID 1224837); note: series mostly up to about 92 µM; nearly all actives have a fitted effect of over 45% in size
How it was run: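 HepG2 cells stably expressing hCAR and a CYP2B6-2.2kb reporter were plated and pre-incubated 4 hr at 37 C/5% CO2, then given compounds at 15 concentrations plus 50 nM CITCO (final). After 23 hr, viability was read by CellTiter-Fluor fluorescence.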

[5] = target: Nuclear receptor subfamily 1 group I member 3 (Homo sapiens) (UniProt Q14994); experiment: qHTS assay to identify small molecule antagonists of the constitutive androstane receptor (CAR) signaling pathway (AID 1224838); note: nearly all actives have a fitted effect of over 40% in size
Nuclear receptor subfamily 1 group I member 3 (Homo sapiens), sequence (Q14994 whole entry, looked up): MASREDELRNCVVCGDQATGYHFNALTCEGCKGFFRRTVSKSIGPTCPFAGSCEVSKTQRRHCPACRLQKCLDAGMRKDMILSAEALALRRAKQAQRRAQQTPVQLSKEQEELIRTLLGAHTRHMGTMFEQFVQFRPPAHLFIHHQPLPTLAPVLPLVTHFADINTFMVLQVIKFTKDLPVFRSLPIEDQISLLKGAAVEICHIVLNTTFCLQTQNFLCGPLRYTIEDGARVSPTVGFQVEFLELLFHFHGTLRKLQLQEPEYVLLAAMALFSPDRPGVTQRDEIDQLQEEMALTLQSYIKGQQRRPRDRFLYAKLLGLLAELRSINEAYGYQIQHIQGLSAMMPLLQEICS
How it was run: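 HepG2 cells stably co-transfected with hCAR and a CYP2B6-2.2kb luciferase reporter were seeded 4 h before compound addition at 15 concentrations. Cells were stimulated with 50 nM CITCO (final) for 24 h at 37 C; luciferase luminescence was then read.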

[6] = target: Nuclear receptor subfamily 1 group I member 3 (Homo sapiens) (UniProt Q14994); experiment: qHTS assay to identify small molecule agonists of the constitutive androstane receptor (CAR) signaling pathway (AID 1224839); note: nearly all actives have a fitted effect of over 15% in size; note: potency is the fitted concentration of half-maximal effect
How it was run: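 A 15-concentration quantitative screen uses HepG2 cells co-transfected stably with human CAR and CYP2B6-2.2kb reporter. Treatment lasts 24 h with 0.75 uM PK11195 final present; ONE-Glo luminescence is the signal.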

[7] = qHTS assay to identify small molecule antagonists of the estrogen related receptor signaling pathway with the pleiotropic PPARgamma coactivator (PGC) from Tox21 10K library - cell viability counter screen (AID 1224840; active = well fitted cell-killing curve with a large enough effect in the repeat runs, not every such curve was filed as active; note: nearly all actives have a fitted effect of over 40% in size)
How it was run: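 PGC/ERR cells were seeded at 2,000 cells/well and left 6 hours at 37 C/5% CO2 before pin-tool addition of compounds in DMSO. After 17.5 hours at 37 C, CellTiter-Fluor was added and fluorescence read 30 minutes later.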

[8] = qHTS assay to identify small molecule antagonists of the estrogen related receptor signaling pathway with the pleiotropic PPARgamma coactivator (PGC) from Tox21 10K library (AID 1224841; call rule not given here; note: series mostly up to about 92 µM; actives are mostly falling curves and most rising ones were filed inactive; nearly all actives have a fitted effect of over 50% in size)
How it was run: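 PGC/ERR reporter cells were seeded at 2,000 cells/well and held 6 hours at 37 C/5% CO2 before pin-tool addition of compounds in DMSO. After 18 hours at 37 C, One-Glo was added and luminescence read after 30 minutes at room temperature.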

[9] = qHTS assay to identify small molecule agonists of the estrogen related receptor signaling pathway with the pleiotropic PPARgamma coactivator (PGC) from Tox21 10K library (AID 1224842); note: nearly all actives have a fitted effect of over 15% in size
How it was run: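 PGC/ERR reporter cell line, 2,000 cells per well, incubated 6 h at 37 C before 23 nL compound in DMSO was added. After 18 h at 37 C, One-Glo luminescence read following 30 min at room temperature.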

[10] = target: Thyrotropin receptor (Homo sapiens) (UniProt P16473); experiment: qHTS assay to identify small molecule agonists of the thyroid stimulating hormone receptor (TSHR) signaling pathway (AID 1224843; calls by dose curve; note: nearly all actives have a fitted effect of over 45% in size; note: potency is the fitted concentration of half-maximal effect)
Thyrotropin receptor (Homo sapiens), sequence (P16473 whole entry, looked up): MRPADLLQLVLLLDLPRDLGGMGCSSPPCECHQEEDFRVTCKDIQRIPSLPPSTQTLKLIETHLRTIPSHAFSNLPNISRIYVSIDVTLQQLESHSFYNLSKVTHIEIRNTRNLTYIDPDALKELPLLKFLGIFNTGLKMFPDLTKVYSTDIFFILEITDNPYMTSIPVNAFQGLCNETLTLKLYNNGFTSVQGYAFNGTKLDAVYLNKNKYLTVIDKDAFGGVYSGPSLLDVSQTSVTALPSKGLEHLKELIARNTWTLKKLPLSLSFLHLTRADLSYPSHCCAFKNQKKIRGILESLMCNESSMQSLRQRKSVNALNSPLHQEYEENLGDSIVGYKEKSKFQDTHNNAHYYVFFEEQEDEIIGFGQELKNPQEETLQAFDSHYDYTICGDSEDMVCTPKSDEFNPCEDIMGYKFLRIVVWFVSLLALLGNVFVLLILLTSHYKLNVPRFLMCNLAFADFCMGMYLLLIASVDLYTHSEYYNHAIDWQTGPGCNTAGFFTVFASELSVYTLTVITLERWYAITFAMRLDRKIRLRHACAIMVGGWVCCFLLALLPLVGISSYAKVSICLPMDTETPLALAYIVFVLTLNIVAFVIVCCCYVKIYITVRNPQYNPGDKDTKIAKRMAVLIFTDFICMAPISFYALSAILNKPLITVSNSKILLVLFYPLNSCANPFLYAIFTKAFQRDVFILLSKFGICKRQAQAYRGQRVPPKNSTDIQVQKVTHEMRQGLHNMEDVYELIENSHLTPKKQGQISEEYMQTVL
How it was run: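 Steps: seed 800 TSHR-HEK293 cells per well; add test compound and hold 30 min at ambient temperature; dispense cAMP-d2 then anti-cAMP cryptate; incubate 1 h at ambient; measure fluorescence intensity.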

Measured: Potency

O=C1O[C@@H]2[C@@H](O)[C@H](O)O[C@@H]2[C@H]1O
inactive: all assays above

CC1=CCC(C(C)C)=CC1
not listed: [8] | [9] | [10]
inactive: all other assays above

CC(C)(C)c1cc(CCC(=O)NN)cc(C(C)(C)C)c1O
active: [6] 30.6 µM
inactive: all other assays above

COC(=O)CCCCCCCC(=O)OC
inactive: all assays above

C[C@@H](Oc1ccc(CNC(=O)c2cccnc2Oc2ccc3c(c2)OCO3)c(F)c1)C(=O)O
not listed: [10]
inactive: all other assays above

CCCCCCCCSCC
inactive: all assays above

CC(=C(CCOC(=O)C(C)C)SSC(CCOC(=O)C(C)C)=C(C)N(C=O)Cc1cnc(C)nc1N)N(C=O)Cc1cnc(C)nc1N
inactive: all assays above

CN(C)c1ccc(C=O)cc1
inactive: all assays above

COc1ccc(OC)c(Cl)c1
inactive: all assays above

CCCCCCCCCCCCCC
inactive: all assays above

CCOc1cc(NC(C)=O)ccc1C(=O)OC
inactive: all assays above

C=C(C)C(=O)OCCNC(C)(C)C
inactive: all assays above

CCNC(=O)C1CC(C)CCC1C(C)C (centres undefined)
inactive: all assays above

NS(=O)(=O)c1ccc(NC(=O)CCC(=O)O)cc1
not listed: [8] | [9]
inactive: all other assays above

COP(=O)(OC)OC(c1ccc(Cl)cc1)P(=O)(OC)OC (centres undefined)
inactive: all assays above

COC(=O)c1ccccc1C(=O)c1ccc(OCCN2CCCCC2)cc1
inactive: all assays above

O=C(O)C(=O)Cc1ccccc1
active: [10] 30.6 µM
not listed: [8] | [9]
inactive: all other assays above

CNS(=O)(=O)CCc1ccc2[nH]cc(C3CCN(C)CC3)c2c1
not listed: [8] | [9]
inactive: all other assays above

CCC(CC)CO
not listed: [8] | [9]
inactive: all other assays above

CC(=O)NCCCCCC(=O)O
not listed: [8] | [9]
inactive: all other assays above

CCN1CCc2nc(N)oc2CC1
not listed: [8] | [9]
inactive: all other assays above

C=CCCCCCCCCCCCC
not listed: [8] | [9]
inactive: all other assays above

O=C(O)CCSSCCC(=O)O
not listed: [8] | [9]
inactive: all other assays above

Cc1ccc2c(c1)OCC(=O)CO2
not listed: [9]
inactive: all other assays above
